Unmarked numbers belong to inactive results. Calls of active or inactive are those of the source. Unless noted, no stated cut-off is given here; in the data, active means inhibition above about 28%; inactive means the rest.

Data on 15 molecules can be found in PubChem BioAssay.

Test [1] has as its target Nuclear receptor coactivator 3 (Homo sapiens) (UniProt Q9Y6Q9). The experiment in a line: NCOA3 GAL4-fusion reporter inhibition – cell-based, luminescence, quadruplicate, confirmation (AID 588792;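 active means mean inhibition over 43.08%, the solvent-only control mean plus 3 SD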;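 further: 0% = DMSO treated cells and 100% = gossypol at 36 µM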). The settings on record: HEK293 GAL4-SRC3 luciferase reporter, at 3.6 µM, active compounds read high.
Test [2] has as its system transactivating tegument protein VP16 (Human herpesvirus 1), Gal4-VP16 luciferase reporter. The experiment in a line: repression of VP16-driven luciferase reporter – cell-based, luminescence, high throughput, counter-screen for SRC3 inhibitor project (AID 588794; in the data active means inhibition above about 30%). The settings on record: mammalian cells, at 3.6 µM, active compounds read high.
Test [3] addresses Nuclear receptor coactivator 1 (Homo sapiens) (UniProt Q15788). In words: NCOA1 GAL4-fusion reporter inhibition – cell-based, luminescence, quadruplicate, confirmation (AID 588820;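 active means mean inhibition above 46.68%, the untreated control wells mean plus 3 SD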;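 further: 0% = DMSO wells and 100% = gossypol 36 µM treated wells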). The settings on record: HEK293 GAL4-SRC1 luciferase reporter, at 3.6 µM, active compounds read high.
The nature of test [4]: repression of VP16-driven luciferase reporter – cell-based, luminescence, high throughput, counter-screen for SRC1 inhibitor project (AID 588824; in the data active means inhibition above about 25%). The settings on record: cell-based VP16 transactivation luciferase luminescence; at 3.6 µM; active compounds read high.
The nature of test [5]: StAR promoter reporter inhibitors, counter-screen for LRH-1 inverse agonist project, cell-based, luminescence, high throughput (AID 651611). The settings on record: StAR promoter luciferase reporter counterscreen, at 3.6 µM, active compounds read high.
Test [6] has as its target Nuclear receptor subfamily 5 group A member 2 (Homo sapiens) (UniProt O00482). The experiment in a line: NR5A2 activity suppression in reporter cells – cell-based, luminescence, confirmation (AID 651613; in the data active means inhibition above about 42%;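 further: HEK293T cells co-transfected with LRH-1 and StAR promoter luciferase reporter; 0% = vehicle wells and 100% = parental cells lacking receptor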). The conditions noted are these: cell-based LRH-1 luciferase reporter, inverse agonism; at 3.6 µM; active compounds read high.
Test [7] addresses Steroidogenic factor 1 (Homo sapiens) (UniProt Q13285). In words: inverse agonism at SF1 nuclear receptor – cell-based, luminescence, high throughput, counter-screen for LRH-1 inverse agonist project (AID 651614; in the data active means inhibition above about 44%;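 further: cells cotransfected with StAR promoter reporter and SF1 expression vector; 0% = vehicle on cells with receptor and 100% = vehicle on cells lacking receptor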). The settings on record: cell-based SF1 luciferase reporter, at 3.6 µM, active compounds read high.
A short description of test [8]: compounds suppressing VP16-driven luciferase signal – cell-based, luminescence, high throughput, counter-screen for LRH-1 inverse agonist project (AID 651615; in the data active means inhibition above about 33%). The settings on record: Gal4-VP16 luciferase reporter cells, at 3.6 µM, active compounds read high.
Test [9] deals with transactivating tegument protein VP16 (Human herpesvirus 1). In words: compounds suppressing VP16-driven luciferase signal – cell-based, luminescence, single concentration, counter-screen for SRC2 inhibitor project (AID 652007; in the data active means inhibition above about 36%). The settings on record: cell-based VP16 transactivation luciferase reporter, at 8.9 µM, active compounds read high.
Test [10] addresses Nuclear receptor coactivator 2 (Homo sapiens) (UniProt Q15596). The experiment in a line: inhibition of GAL4-SRC2 driven luciferase expression – cell-based, luminescence, HEK293, triplicate, confirmation (AID 652008;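 active means mean inhibition above 46.5%, the solvent-only control mean plus 3 SD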;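 further: 0% = DMSO-treated cells and 100% = Gossypol at 36 µM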). The settings on record: HEK293 GAL4-SRC2 luciferase reporter, at 8.9 µM, active compounds read high.

Sequence of Nuclear receptor coactivator 2 (Homo sapiens) (Q15596 whole entry, looked up, the tested form may be a part): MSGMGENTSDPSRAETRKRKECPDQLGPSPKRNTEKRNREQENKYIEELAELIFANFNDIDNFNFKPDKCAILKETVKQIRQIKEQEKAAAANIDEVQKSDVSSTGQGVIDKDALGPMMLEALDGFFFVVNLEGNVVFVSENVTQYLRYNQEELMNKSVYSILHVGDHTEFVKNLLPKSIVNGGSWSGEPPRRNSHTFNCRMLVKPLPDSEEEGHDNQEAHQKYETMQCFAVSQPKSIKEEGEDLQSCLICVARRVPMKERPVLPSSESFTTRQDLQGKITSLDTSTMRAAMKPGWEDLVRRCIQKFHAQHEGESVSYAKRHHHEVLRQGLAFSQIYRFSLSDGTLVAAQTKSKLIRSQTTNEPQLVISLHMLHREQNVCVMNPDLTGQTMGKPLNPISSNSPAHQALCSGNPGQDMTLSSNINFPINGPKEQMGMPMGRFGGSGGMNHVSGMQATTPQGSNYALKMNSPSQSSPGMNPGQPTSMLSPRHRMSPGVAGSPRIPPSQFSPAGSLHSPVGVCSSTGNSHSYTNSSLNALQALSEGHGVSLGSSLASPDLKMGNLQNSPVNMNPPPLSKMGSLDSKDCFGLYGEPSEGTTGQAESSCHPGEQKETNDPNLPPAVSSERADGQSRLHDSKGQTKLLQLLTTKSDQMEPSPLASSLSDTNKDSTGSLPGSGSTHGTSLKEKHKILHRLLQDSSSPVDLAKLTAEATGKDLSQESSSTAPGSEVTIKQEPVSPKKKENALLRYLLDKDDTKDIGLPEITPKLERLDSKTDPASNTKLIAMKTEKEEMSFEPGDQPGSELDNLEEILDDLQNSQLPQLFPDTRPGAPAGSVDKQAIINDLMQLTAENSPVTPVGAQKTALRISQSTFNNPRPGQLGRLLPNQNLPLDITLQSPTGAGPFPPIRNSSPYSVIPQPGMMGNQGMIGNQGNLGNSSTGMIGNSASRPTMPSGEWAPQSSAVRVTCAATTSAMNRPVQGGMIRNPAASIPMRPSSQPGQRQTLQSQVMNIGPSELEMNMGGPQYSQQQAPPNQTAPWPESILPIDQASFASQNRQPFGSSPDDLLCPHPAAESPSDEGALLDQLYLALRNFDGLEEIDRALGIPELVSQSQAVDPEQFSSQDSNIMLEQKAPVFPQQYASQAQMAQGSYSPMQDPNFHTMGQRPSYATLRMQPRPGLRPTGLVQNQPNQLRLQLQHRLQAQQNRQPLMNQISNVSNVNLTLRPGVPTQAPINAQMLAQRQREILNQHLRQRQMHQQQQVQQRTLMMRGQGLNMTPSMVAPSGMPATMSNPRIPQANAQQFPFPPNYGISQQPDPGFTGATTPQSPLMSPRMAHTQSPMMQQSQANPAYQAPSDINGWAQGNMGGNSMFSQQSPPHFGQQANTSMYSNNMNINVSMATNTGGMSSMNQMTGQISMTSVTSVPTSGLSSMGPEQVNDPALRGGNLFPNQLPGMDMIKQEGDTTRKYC
Sequence of Nuclear receptor coactivator 3 (Homo sapiens) (Q9Y6Q9 whole entry, looked up, the tested form may be a part): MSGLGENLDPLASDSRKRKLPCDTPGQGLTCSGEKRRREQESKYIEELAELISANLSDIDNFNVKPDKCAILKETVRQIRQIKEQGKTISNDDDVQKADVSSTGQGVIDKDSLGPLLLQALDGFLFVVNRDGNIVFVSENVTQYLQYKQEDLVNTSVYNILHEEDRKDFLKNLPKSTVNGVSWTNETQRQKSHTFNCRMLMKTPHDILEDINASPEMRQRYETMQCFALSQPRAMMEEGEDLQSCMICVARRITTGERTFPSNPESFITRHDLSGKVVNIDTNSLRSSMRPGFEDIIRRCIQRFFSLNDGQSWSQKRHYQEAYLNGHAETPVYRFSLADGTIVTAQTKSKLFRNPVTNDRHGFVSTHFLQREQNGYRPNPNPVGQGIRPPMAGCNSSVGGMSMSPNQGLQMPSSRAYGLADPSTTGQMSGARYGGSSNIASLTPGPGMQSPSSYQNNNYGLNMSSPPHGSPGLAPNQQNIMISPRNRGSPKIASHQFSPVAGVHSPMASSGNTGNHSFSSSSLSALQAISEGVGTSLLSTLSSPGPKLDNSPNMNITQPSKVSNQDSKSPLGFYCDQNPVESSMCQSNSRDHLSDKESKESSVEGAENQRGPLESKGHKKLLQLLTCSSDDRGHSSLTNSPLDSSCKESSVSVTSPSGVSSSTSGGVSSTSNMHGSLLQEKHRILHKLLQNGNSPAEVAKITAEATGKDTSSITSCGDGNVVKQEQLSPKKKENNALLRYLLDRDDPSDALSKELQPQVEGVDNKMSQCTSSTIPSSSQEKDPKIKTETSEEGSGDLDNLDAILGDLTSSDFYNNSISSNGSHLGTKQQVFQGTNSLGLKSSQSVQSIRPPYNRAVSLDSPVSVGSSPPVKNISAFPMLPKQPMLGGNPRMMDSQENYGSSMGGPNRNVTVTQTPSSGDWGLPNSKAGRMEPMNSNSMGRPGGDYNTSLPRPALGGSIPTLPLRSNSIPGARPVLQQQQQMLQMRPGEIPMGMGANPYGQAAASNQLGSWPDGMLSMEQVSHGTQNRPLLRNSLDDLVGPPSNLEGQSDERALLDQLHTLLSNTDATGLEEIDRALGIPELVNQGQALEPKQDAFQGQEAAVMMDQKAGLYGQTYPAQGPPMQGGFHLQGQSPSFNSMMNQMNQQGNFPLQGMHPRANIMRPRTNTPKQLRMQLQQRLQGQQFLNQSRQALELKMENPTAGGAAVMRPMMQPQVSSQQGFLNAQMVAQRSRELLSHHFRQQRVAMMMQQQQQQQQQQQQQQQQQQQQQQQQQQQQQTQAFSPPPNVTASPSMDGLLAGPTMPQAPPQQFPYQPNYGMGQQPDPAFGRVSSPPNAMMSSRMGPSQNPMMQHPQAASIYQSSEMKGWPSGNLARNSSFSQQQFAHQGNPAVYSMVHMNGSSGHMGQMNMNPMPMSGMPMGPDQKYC
Sequence of Steroidogenic factor 1 (Homo sapiens) (Q13285 whole entry, looked up, the tested form may be a part): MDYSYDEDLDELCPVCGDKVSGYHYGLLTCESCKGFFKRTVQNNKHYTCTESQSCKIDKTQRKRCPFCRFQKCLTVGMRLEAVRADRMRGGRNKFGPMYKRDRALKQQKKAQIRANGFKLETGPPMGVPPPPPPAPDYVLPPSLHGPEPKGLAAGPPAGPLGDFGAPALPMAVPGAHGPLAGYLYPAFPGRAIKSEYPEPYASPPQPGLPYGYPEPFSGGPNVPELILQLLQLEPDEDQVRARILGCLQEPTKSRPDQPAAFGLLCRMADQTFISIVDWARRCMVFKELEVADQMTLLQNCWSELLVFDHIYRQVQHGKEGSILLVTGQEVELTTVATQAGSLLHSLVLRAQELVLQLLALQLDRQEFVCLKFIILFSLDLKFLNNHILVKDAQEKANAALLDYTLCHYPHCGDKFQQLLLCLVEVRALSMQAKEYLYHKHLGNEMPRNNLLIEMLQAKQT
Sequence of Nuclear receptor subfamily 5 group A member 2 (Homo sapiens) (O00482 whole entry, looked up): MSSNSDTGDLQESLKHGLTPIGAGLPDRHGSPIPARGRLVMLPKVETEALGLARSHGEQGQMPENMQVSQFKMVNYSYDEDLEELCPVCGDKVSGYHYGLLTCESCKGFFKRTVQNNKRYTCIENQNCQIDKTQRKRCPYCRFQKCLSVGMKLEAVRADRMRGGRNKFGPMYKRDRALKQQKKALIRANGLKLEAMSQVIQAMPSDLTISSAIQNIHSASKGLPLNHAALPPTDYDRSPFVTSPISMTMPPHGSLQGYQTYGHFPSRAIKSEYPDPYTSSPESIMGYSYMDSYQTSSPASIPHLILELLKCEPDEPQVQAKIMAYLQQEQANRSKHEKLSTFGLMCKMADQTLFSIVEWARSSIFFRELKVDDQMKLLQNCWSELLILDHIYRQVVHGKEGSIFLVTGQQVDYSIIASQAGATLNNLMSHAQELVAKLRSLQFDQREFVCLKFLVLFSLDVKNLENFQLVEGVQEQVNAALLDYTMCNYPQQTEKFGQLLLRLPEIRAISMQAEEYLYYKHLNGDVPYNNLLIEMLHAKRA

Consider `O=C(CSCC(=O)Nc1ccccc1)N/N=C/c1c(O)ccc2ccccc12`, for which the inhibition in test [1] is 49.3% (active); in test [2], 30.7% (active); in [3], 45.4%; in test [4] it was 33.4% (active); in test [5], 86% (active); in test [6], 102% (active). In addition, the inhibition was 91.5% (active) in test [7], 82.9% (active) in test [8], -14.6% in test [9] and 21.6% in test [10].

For `COc1cccc(N2CCN(c3ncnc4c3cnn4-c3ccc(C)cc3C)CC2)c1`, the inhibition was 88.3% (active) in test [1]; 81.1% (active) in test [2]; 54.6% (active) in test [3]; 86.2% (active) in test [4]; 83.2% (active) in test [5]; 97.4% (active) in test [6]. Further, the inhibition in test [7] is 89.8% (active); in [8], 90.2% (active); in test [9] it was 81.1% (active); in test [10] it was 72.1% (active).

For `Cc1c(/C(O)=C2/C(=O)C(=O)N(Cc3cccnc3)C2c2ccccn2)cnn1-c1ccccc1` (stereo not given), the inhibition in test [1] was 38.2%; in test [2] it was 3.13%; in test [3] it was 20.1%; in test [4], -13.8%; in test [5], 42% (active); in [6], 23.4%. Besides, the inhibition in test [7] was 36.8%; in [8], 7.05%; in test [9], 11.9%; in [10], 52.3% (active).

`Cc1ccc(Nc2nc(N)nc(CCl)n2)c(C)c1`: the inhibition in [1] is 74% (active); in [2] it was 32.8% (active); in test [3], 38.6%; in test [4] it was 28.1% (active); in test [5], 20%; in test [6], 58.7% (active). For the same molecule, the inhibition in test [7] was 29.4%; in test [8] it was 56% (active); in [9] it was -27.8%; in [10], 40.4%.

Turning to `Cc1nc2c(O)c3c(c(O)c2nc1C)C1C=CC3CC1`, the inhibition in test [1] is 96.9% (active); in test [2], 93.2% (active); in [3], 88.9% (active); in test [4], 92.6% (active); in test [5], 91.8% (active); in test [6], 107% (active). The inhibition is 96.3% (active) in test [7], 98.5% (active) in [8], 75% (active) in test [9] and 79.4% (active) in test [10].

Consider `O=C(CCC1CCCC1)Nc1ccc(C(=O)NCc2cccnc2)cc1`, for which the inhibition in test [1] is 88.5% (active); in [2] it was 43.3% (active); in [3], 62.4% (active); in [4], 24.4%; in test [5], 88% (active); in [6], 98.7% (active). For the same molecule, the inhibition in [7] was 94.8% (active); in [8] it was 66.9% (active); in test [9], -5.72%; in test [10], 48.6% (active).

As for `Cc1cc(C2=NNC(=NC3CC3)SC2)c(C)n1-c1ccccc1F`, the inhibition in test [1] was 84.8% (active); in [2], 88.3% (active); in test [3], 78.7% (active); in [4], 80.7% (active); in [5], 92% (active); in [6] it was 79.6% (active). Further, the inhibition in test [7] was 91.1% (active); in test [8], 79.1% (active); in test [9], 93.6% (active); in test [10], 97% (active).

In the case of `O=C(O)c1ccccc1C(=O)Nc1ccc(Oc2cccc3ccccc23)cc1`, the inhibition in test [1] was 26%; in test [2], 32.2% (active); in test [3], 28%; in test [4] it was 21.7%; in test [5] it was 34.5% (active); in [6] it was 29.8%. Further, the inhibition in test [7] was 57% (active); in test [8], 13.4%; in [9], 77.6% (active); in test [10] it was 75.2% (active).

For `CC(C)(C)c1ccc(C(=O)N2CCCCCC2=O)cc1`, the inhibition in test [1] was 58% (active); in test [2], 41% (active); in test [3], 35.8%; in [4], 33.1% (active); in [5], 45.6% (active); in [6], 62.1% (active). Also, the inhibition in [7] is 56.1% (active); in test [8], 56.4% (active); in test [9], 63.6% (active); in test [10] it was 89.2% (active).

With `CN(c1ncnc(N)c1[N+](=O)[O-])C1CCCCC1`, the inhibition was 82.5% (active) in test [1]; 59.7% (active) in test [2]; 69.9% (active) in [3]; 55.3% (active) in [4]; 32.3% (active) in test [5]; 56.7% (active) in test [6]. Also, the inhibition in test [7] is 44.1% (active); in test [8] it was 72.2% (active); in test [9] it was 28.4%; in [10], 59.8% (active).

In the case of `O=C(CC1CS(=O)(=O)CC1CC(=O)Nc1ccc2c(c1)OCCO2)Nc1ccc2c(c1)OCCO2` (stereo not given), the inhibition was 37.1% in test [1]; -5.19% in test [2]; -14.1% in test [3]; -21.8% in test [4]; -26.2% in test [5]; -91.7% in test [6]. Further, the inhibition in test [7] is -43.4%; in test [8], -53.8%; in test [9] it was 46.5% (active); in [10] it was 57% (active).

For the molecule `CC1CCCN(c2ncnc3c2cnn3-c2ccc(Cl)cc2)C1` (stereo not given), the inhibition was 88.7% (active) in test [1]; 84.3% (active) in test [2]; 74.4% (active) in [3]; 71.4% (active) in [4]; 80.3% (active) in [5]; 60.3% (active) in [6]. Besides, the inhibition in test [7] was 79.2% (active); in [8] it was 66.5% (active); in test [9] it was 82% (active); in test [10] it was 93.9% (active).

In the case of `CCn1c(C)cc(C(=O)CN2C(=O)c3ccccc3S2(=O)=O)c1C`, the inhibition in [1] is 30.1%; in [2], 31.5% (active); in [3], -18.2%; in test [4], 25%; in [5], 33.4% (active); in test [6] it was -16.2%. Also, the inhibition in [7] was 28.1%; in test [8], 11%; in test [9], 46.9% (active); in [10] it was 59.8% (active).

Regarding `CCCNC1=C(N(C(C)=O)c2cccc(F)c2)C(=O)c2ccccc2C1=O`, the inhibition was 49.9% (active) in [1]; 65.3% (active) in test [2]; 58.6% (active) in test [3]; 67.2% (active) in test [4]; 68.9% (active) in test [5]; 68.8% (active) in test [6]. Further, the inhibition was 88% (active) in test [7], 69.2% (active) in test [8], 24.1% in [9] and 34.3% in test [10].

Turning to `Cc1ccc(C(=O)O/N=C(\N)c2ccccn2)c(C)c1`, the inhibition in test [1] is 60% (active); in test [2] it was 42.3% (active); in test [3], 15%; in test [4] it was 28.9% (active); in [5], 33.2% (active); in test [6] it was 9.46%. In addition, the inhibition was 36.5% in [7], 13.6% in [8], 71.3% (active) in [9] and 86% (active) in [10].
